Results on five compounds are retold here after PubChem BioAssay.

Test [1] is described as follows: optical density shifts of acrAB sulA E. coli – strain DRC41, OD650, 48 h, E. coli filamentation inducer project, primary screen (AID 1152).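 Also: E. coli MC1000 strain DRC41 lacking acrAB efflux pump and sulA.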 Conditions: higher = more signal, called active from +8 up or from −8 down.
Test [2] in a line: probe aLefty1 binding on compound microarray – biochemical, small-molecule microarray, 635/667 nm fluorescence, primary screen (AID 1153).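 Also: score merges spot fluorescence with signal-to-noise ratio from the scanned slide images.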 Conditions: higher = more signal.
The nature of test [3]: plasmodial surface anion channel blockers, osmotic lysis – cell-based, P. falciparum Indochina, OD700, 1 h, primary screen (AID 1154). Conditions: P. falciparum Indochina infected RBC osmotic lysis, higher = more signal, called active from +8 up or from −8 down.
Test [4] can be described thus: plasmodial surface anion channel blockers, osmotic lysis – cell-based, P. falciparum Indochina, OD700, 2 h, primary screen (AID 1155).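 Also: lysis reports solute entry through the parasite surface anion channel PSAC.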 Conditions: P. falciparum Indochina infected erythrocytes, higher = more signal, called active from +8 up or from −8 down.
Test [5] can be described thus: changes in parasitized red cell lysis, either direction – P. falciparum Indochina, OD700, 3 h, PSAC antagonist project, primary screen (AID 1156). Conditions: P. falciparum-infected erythrocytes, osmotic lysis, higher = more signal, called active from +8 up or from −8 down.
Test [6] in a line: plasmodial surface anion channel blockers, osmotic lysis – cell-based, P. falciparum Indochina, OD700, 18 h, primary screen (AID 1157). Conditions: P. falciparum Indochina infected erythrocytes, osmotic lysis OD700, 18 h; higher = more signal, called active from +8 up or from −8 down.
A short description of test [7]: S6 kinase pathway phospho-S6 level changes – cell-based, A549, cytoblot, luminescence, serum-stimulated, primary screen (AID 1158).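 Also: serum-stimulated A549 lung adenocarcinoma cells; signal is phosphorylated S6 detected by cytoblot immunostaining with HRP secondary.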 Particulars: 5 h, higher = more signal.
For test [8], the target named is NADPH oxidase 2 (Homo sapiens) (UniProt P04839). Nature of the test: compounds shifting NOX2 Amplex Red fluorescence – cell-based, HEK293-NOX2, PMA-stimulated, NOX inhibitor project, primary screen (AID 1159). Also: test concentration not given here. Particulars: 45 min, higher = more signal, called active from +8 up or from −8 down.
Test [9] has as its target NADPH oxidase 4 (Homo sapiens) (UniProt Q9NPH5). In words: compounds shifting NOX4 Amplex Red fluorescence – cell-based, HEK293-NOX4, tetracycline-induced, NOX inhibitor project, primary screen (AID 1160). Conditions: HEK293-NOX4, Amplex Red H2O2 fluorescence, 45 min; higher = more signal, called active from +8 up or from −8 down.
For test [10], the target named is NADPH oxidase 5 (Homo sapiens) (UniProt Q96PH1). Nature of the test: compounds shifting NOX5 Amplex Red fluorescence – cell-based, HEK293-NOX5, NOX inhibitor project, primary screen (AID 1161). Conditions: HEK293-NOX5, ionomycin, 45 min, higher = more signal.
Test [11] can be described thus: compound effects on lung adenocarcinoma cell viability – A549, calcein-AM fluorescence, 48 h, basal, profiling panel (AID 1162). Also: test concentration not given here. Conditions: higher = more signal.
The nature of test [12]: compound effects on differentiated 3T3-L1 adipocyte viability – cell-based, 3T3-L1 adipocytes, calcein-AM fluorescence, 48 h, basal, profiling panel (AID 1163). Also: test concentration not given here. Particulars: 3T3-L1 adipocytes viability, higher = more signal.
Test [13] is described as follows: compound effects on hepatocellular carcinoma cell viability – HepG2, calcein-AM fluorescence, 48 h, basal, profiling panel (AID 1164). Also: test concentration not given here. Particulars: higher = more signal.
Test [14] is described as follows: compound effects on multiple myeloma cell viability – MM1S, calcein-AM fluorescence, 48 h, basal, profiling panel (AID 1165). Also: test concentration not given here. Conditions: higher = more signal.
Test [15] is described as follows: calcein-AM signal in unstimulated myeloma cells – cell-based, calcein-AM fluorescence, 48 h, PK04 Diversity Set, profiling panel (AID 1166).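 Also: cells grown under basal conditions without added stimulus; test concentration not given here.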 Conditions: RPMI8226 myeloma viability, higher = more signal.
Test [16] can be described thus: JC-1 mitochondrial signal, unstimulated HepG2 cells – cell-based, JC-1 fluorescence, 24 h, 100 nL compound, profiling panel (AID 1167). Also: test concentration not given here. Particulars: HepG2 mitochondrial potential, higher = more signal.
Test [17] in a line: JC-1 mitochondrial signal, unstimulated adipocytes – cell-based, JC-1 fluorescence, 3T3-L1 adipocytes, 24 h, 100 nL compound, profiling panel (AID 1168). Also: test concentration not given here. Conditions: JC-1 mitochondrial fluorescence, higher = more signal, called active from +8 up or from −8 down.
Test [18] is described as follows: JC-1 mitochondrial signal, unstimulated myeloma cells – cell-based, JC-1 fluorescence, RPMI8226, 24 h, 100 nL compound, profiling panel (AID 1169). Also: test concentration not given here. Conditions: JC-1 mitochondrial potential fluorescence, higher = more signal.
Test [19] in a line: JC-1 mitochondrial signal, unstimulated MM1S myeloma – cell-based, JC-1 fluorescence, 24 h, 100 nL compound, profiling panel (AID 1170). Also: test concentration not given here. Conditions: MM1S mitochondrial potential, higher = more signal.
A short description of test [20]: resazurin metabolic signal in A549 cells – cell-based, resazurin fluorescence, 24 h, PK04 Diversity Set, profiling panel (AID 1171). Also: test concentration not given here. Conditions: A549 viability, higher = more signal, called active from +8 up or from −8 down. On the technique in general: Alamar Blue is a resazurin reagent that responds to reducing activity.

Calls of active or inactive are those of the source.

Sequence of NADPH oxidase 5 (Homo sapiens) (Q96PH1 whole entry, looked up): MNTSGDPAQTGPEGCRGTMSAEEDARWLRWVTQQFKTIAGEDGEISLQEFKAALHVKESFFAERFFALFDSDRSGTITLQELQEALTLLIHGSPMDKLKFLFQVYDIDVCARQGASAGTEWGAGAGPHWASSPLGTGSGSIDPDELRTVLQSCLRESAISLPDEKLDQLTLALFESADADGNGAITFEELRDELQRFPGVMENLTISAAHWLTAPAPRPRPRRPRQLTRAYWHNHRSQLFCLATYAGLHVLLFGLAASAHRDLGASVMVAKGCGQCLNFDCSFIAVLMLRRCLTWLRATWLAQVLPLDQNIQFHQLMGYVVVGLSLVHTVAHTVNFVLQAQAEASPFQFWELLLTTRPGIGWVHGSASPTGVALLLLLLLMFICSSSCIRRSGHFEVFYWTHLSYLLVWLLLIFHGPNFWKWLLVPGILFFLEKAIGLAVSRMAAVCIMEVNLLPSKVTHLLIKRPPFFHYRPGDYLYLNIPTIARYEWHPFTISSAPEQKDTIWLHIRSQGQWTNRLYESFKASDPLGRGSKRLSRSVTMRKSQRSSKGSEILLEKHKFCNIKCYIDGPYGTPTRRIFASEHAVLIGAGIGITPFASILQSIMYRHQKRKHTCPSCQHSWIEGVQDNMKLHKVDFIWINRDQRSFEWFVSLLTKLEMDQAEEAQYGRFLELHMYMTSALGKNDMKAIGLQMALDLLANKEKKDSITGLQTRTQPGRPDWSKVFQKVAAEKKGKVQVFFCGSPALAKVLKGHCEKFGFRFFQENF
Sequence of NADPH oxidase 2 (Homo sapiens) (P04839 whole entry, looked up): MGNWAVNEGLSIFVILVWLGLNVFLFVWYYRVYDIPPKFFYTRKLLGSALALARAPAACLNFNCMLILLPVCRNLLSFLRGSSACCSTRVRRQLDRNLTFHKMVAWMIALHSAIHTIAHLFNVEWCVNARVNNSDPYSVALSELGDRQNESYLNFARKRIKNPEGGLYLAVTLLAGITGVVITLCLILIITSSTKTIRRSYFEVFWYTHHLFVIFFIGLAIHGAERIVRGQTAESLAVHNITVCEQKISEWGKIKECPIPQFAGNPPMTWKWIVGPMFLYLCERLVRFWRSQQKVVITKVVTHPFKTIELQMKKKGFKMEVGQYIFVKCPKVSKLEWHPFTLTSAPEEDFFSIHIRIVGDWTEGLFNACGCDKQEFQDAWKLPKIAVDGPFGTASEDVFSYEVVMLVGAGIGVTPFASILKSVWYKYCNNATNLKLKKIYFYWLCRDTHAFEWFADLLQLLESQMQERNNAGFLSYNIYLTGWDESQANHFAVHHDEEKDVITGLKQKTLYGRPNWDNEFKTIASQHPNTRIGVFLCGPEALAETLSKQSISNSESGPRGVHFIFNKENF
Sequence of NADPH oxidase 4 (Homo sapiens) (Q9NPH5 whole entry, looked up): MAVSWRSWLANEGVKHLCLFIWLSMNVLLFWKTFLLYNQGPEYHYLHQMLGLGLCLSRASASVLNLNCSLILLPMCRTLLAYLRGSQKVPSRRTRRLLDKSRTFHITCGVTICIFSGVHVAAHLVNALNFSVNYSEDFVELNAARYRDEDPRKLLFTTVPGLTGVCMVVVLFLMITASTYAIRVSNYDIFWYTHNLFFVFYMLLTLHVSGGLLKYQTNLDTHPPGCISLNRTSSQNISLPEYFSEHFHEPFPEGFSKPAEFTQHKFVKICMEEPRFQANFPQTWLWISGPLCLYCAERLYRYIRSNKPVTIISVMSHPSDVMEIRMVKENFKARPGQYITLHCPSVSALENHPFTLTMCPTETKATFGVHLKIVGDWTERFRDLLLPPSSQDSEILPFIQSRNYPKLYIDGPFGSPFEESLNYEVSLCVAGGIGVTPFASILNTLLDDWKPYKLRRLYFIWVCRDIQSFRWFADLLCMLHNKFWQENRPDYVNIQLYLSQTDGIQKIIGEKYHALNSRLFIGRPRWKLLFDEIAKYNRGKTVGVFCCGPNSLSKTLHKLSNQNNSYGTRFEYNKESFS

As for `CCOC(=O)C[C@H]1[C@H](OC(=O)c2cc3ccccc3oc2=O)[C@@H](NC(=O)c2ccc3ccccc3n2)c2cc(OCCCO)ccc2N1C(=O)c1ccccc1`, the z-score was 0.571 (inactive) in test [1]; 1.31 (inactive) in test [3]; -0.639 (inactive) in [4]; 0.628 (inactive) in test [5]; -1.83 (inactive) in test [6]; 0.63 in test [7]. Also, the z-score was -0.253 (inactive) in test [8]; -0.654 (inactive) in test [9]; 0.86 in [10]; 0.321 in test [11]; 2.22 in [12]; 0.11 in test [13]. Also, the z-score is 0.204 in [14]; -0.785 in [15]; -0.187 in [16]; -0.408 (inactive) in [17]; -0.264 in [18]; -0.0996 in test [19]. Besides, in test [20], the z-score is -0.881 (inactive). In test [2], the composite z-score came out at 0.0793.

Consider `Cc1ccc(S[C@]2(C(=O)O)CC(=O)N(Cc3ccccc3)[C@@H]2c2ccc(CO)cc2I)cc1`, for which the z-score was -0.308 (inactive) in test [1]; 13.9 (active) in test [3]; 2.07 (inactive) in test [4]; 1.47 (inactive) in test [5]; 0.842 (inactive) in test [6]; -0.31 in test [7]. In addition, the z-score is 1.71 (inactive) in test [8]; -2.26 (inactive) in test [9]; 0.38 in test [10]; 0.282 in test [11]; 0.181 in [12]; 0.0583 in [13]. The z-score in test [14] is -2.82; in test [15] it was -2.03; in test [16], -0.862; in [17] it was -0.486 (inactive); in [18] it was -0.551; in [19], -0.967. Besides, the z-score in test [20] is 0.682 (inactive). For the same compound, in [2], the composite z-score turned out to be 0.157.

As to `O=C1O[C@@H](c2ccccc2)[C@@H](c2ccccc2)N2[C@@H](c3ccc(O)cc3)[C@]3(C(=O)Nc4ccccc43)[C@@H](C(=O)O)[C@H]12`, the z-score in test [1] was 0.772 (inactive); in test [3], 1.41 (inactive); in [4] it was -0.968 (inactive); in [5], 1.11 (inactive); in [6] it was -1.77 (inactive); in [7] it was 1.87. The z-score in test [8] is -0.215 (inactive); in test [9], -0.652 (inactive); in test [10] it was 0.0434; in test [11], -0.517; in [12], 0.875; in [13], -0.308. Moreover, the z-score in test [14] was -1.33; in [15], -1.03; in test [16], -0.517; in test [17], 0.0106 (inactive); in [18], -0.934; in [19] it was -0.536. Moreover, the z-score in test [20] is -0.0947 (inactive). Further, in [2], the composite z-score was -0.0536.

Regarding `COc1ccc(O[C@H]2C=C[C@@H](c3ccccc3)O[C@@H]2COC(=O)CCC(C)=NO[C@@H](C)c2cc(-c3c(C)cc(C)cc3C)no2)cc1`, the z-score in test [1] is 0.409 (inactive); in test [3] it was 0.595 (inactive); in test [4], 0.322 (inactive); in [5], 0.488 (inactive); in [6], 0.245 (inactive); in test [7], -0.0348. The z-score was 1.18 (inactive) in [8]; -0.00862 (inactive) in test [9]; -1.09 in [10]; -0.845 in test [11]; 0.0504 in test [12]; 0.033 in test [13]. For the same compound, the z-score in test [14] is 0.0731; in [15], -0.644; in test [16], 0.48; in test [17], -1.34 (inactive); in test [18] it was 0.129; in test [19], -0.424. Further, the z-score in test [20] was 1.8 (inactive). Moreover, in test [2], the composite z-score is -0.378.

Consider `COc1ccc(OC[C@H]2Cc3c(-c4ccccc4)nc4c(c3CO2)CN(CCOc2ccccc2)CC4)cc1`, for which the z-score in [1] was 0.481 (inactive); in test [3], 15.4 (active); in test [4] it was 0.946 (inactive); in test [5] it was 0.661 (inactive); in test [6], -0.718 (inactive); in [7] it was 1.76. For the same compound, the z-score is -0.0596 (inactive) in test [8]; -1.68 (inactive) in test [9]; -1.04 in test [10]; 0.823 in test [11]; 1.04 in test [12]; 0.562 in [13]. Besides, the z-score in test [14] is -2.69; in test [15], -1.81; in test [16], 3.51; in test [17], 0.367 (inactive); in test [18], -0.177; in test [19], 0.656. In addition, in [20], the z-score is -0.634 (inactive). In test [2], the composite z-score is -0.0141.
